High-throughput results (PubChem)
A selection: hits, their analogues and other compounds. The true share with any hit is near 2.5%.
Cruzain Triton = inhibitors of Trypanosoma cruzi cruzain with detergent | P25779 | AID 1478 | 200,000 tested, 0.43% active | purified cruzain, Z-FR-AMC fluorescence, 0.01% Triton | Potency, µM, inactives show max response, negative = inhibition, actives largely listed as inhibitors;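 note: plate controls were neutral wells for no effect and buffer without enzyme for full effect; nearly all actives have a fitted effect of over 40% in size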
Target sequence (P25779 123-467 limits assumed): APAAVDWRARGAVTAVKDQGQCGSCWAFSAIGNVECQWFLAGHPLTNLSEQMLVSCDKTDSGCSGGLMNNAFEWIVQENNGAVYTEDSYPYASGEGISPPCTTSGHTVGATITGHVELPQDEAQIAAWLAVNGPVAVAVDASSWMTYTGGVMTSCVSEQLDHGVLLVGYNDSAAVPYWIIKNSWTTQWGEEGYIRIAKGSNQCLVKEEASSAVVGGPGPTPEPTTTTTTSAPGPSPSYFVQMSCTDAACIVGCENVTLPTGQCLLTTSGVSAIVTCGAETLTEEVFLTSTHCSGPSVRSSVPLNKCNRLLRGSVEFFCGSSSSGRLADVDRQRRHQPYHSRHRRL
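Z-FR-AMC hydrolysis (2 uM substrate) by cruzain (1.5 nM) monitored kinetically at ex 360/em 450 nm after 15 min room-temperature compound exposure; 0.01% Triton X-100, pH 5.5, 5 mM DTT.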
Cruzain inh noDet = cruzain (T. cruzi) inhibition without detergent. AID 1476. Potency, µM, without a hit: max response, negative = inhibition, actives largely listed as inhibitors. 200,000 tested, 2.3% active. purified cruzain, Z-FR-AMC fluorescence, no detergent;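 note: plate controls were enzyme without inhibitor for no effect and buffer without enzyme for full effect; nearly all actives have a fitted effect of over 40% in size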
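Purified cruzain at 1.5 nM, pre-incubated 15 min with compound at room temperature in 100 mM sodium acetate pH 5.5, 5 mM DTT, 0.00005% Triton X-100. Reaction started with 2 uM Z-FR-AMC; AMC fluorescence increase over 60 s gives rate.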
The depositor's hits bear a star. Calls come from the whole dose curve; as a rule, active = well fitted curve in the direction sought with a large enough effect; inconclusive = small, poorly fitted or top-dose-only effect, or another doubt; inactive = no such curve, though single readings can be large; an effect the other way counts as inactive or inconclusive. Potency is the fitted concentration of half-maximal effect.

How did CCOc1ccc2c(c1)C(c1ccc(C)cc1)=NNC(c1ccc(OC)cc1)=N2 do in these assays?
Cruzain Triton: -2.3%; Cruzain inh noDet: 15.8µM*

What do the screens show for `COc1ccc(S(=O)(=O)N=C2C=C(C)C(=O)C(C)=C2)cc1`?
Cruzain Triton: -2.6%; Cruzain inh noDet: 12.6µM*

How did CSc1nc(C)cc(Nc2c(C)cc(C)cc2C)n1 do in these assays?
Cruzain Triton: -5.8%; Cruzain inh noDet: -12.1%

Results for Cc1nc(NC(=O)c2ccccc2)sc1Cc1ccc2c(c1)OCO2 ?
Cruzain Triton: -4.3%; Cruzain inh noDet: inconclusive

How did COc1ccccc1NC(=O)CN1C(=O)C(c2ccc(F)cc2)=NC1(C)C do in these assays?
Cruzain Triton: -3.4%; Cruzain inh noDet: -4.5%

How did COc1cccc(C(=O)N/N=C/c2ccc(Oc3ccc([N+](=O)[O-])cn3)c(OC)c2)c1 do in these assays?
Cruzain Triton: -0.9%; Cruzain inh noDet: -5.5%

How did CCCSc1ncc(Cl)c(C(=O)Nc2c(C(=O)c3ccc(C)cc3)oc3ccccc23)n1 do in these assays?
Cruzain Triton: -1.5%; Cruzain inh noDet: -6.5%

How did COc1cccc(/C=N/NC(=O)c2cc(-c3cccn3C)n[nH]2)c1 do in these assays?
Cruzain Triton: 1.0%; Cruzain inh noDet: 25.1µM*

How did CCSc1ncc(Cl)c(C(=O)N(Cc2ccccc2)c2ccc(OC)cc2)n1 do in these assays?
Cruzain Triton: -6.6%; Cruzain inh noDet: -6.5%

How did CC(C)(C)c1ccc(/C=N/NC(=S)NCc2ccccc2)cc1 do in these assays?
Cruzain Triton: -5.0%; Cruzain inh noDet: inconclusive

What do the screens show for `COc1ccc(CN[C@H](C)C(=O)O)cc1`?
Cruzain Triton: 4.0%; Cruzain inh noDet: -1.7%

Results for O=S(=O)(c1ccc(F)cc1)N1CCC(n2c(C(F)(F)F)nc3cccnc32)CC1 ?
Cruzain Triton: -1.6%; Cruzain inh noDet: -10.5%

What do the screens show for `c1ccc(-c2nc(NCC3CCCO3)c3ccccc3n2)nc1` (configuration not stated)?
Cruzain Triton: 3.9%; Cruzain inh noDet: 0.2%

Results for N#CC1=C2N=C(N)c3c(sc4c3CCCCC4)N2C2=C(C(=O)CCC2)C1c1ccccc1 (configuration not stated) ?
Cruzain Triton: -1.1%; Cruzain inh noDet: 25.1µM*

How did NCCc1ccc(S(=O)(=O)O)cc1[N+](=O)[O-] do in these assays?
Cruzain Triton: -0.9%; Cruzain inh noDet: 2.7%

Results for CC1=Nc2cc(C(=O)NC3CCCC3)ccc2Sc2ccc(Cl)cc21 ?
Cruzain Triton: -3.0%; Cruzain inh noDet: inconclusive

Results for O=C(O)[C@H]1C2c3ccccc3C(c3ccccc32)[C@@H]1C(=O)NCC1CC1 ?
Cruzain Triton: -3.0%; Cruzain inh noDet: -3.0%

How did Cn1c(-n2cccc2)c(-c2c(-c3ccccc3)[nH]c3c2c(=O)n(C)c(=O)n3C)c(=O)n(C)c1=O do in these assays?
Cruzain Triton: 3.1%; Cruzain inh noDet: 7.7%

How did O=C(CSc1n[nH]c(-c2ccccc2Cl)n1)N1CCN(c2ccccc2)CC1 do in these assays?
Cruzain Triton: -0.7%; Cruzain inh noDet: 18.9%

What do the screens show for `O=C(Cc1ccc(S(=O)(=O)N2CCCC2)s1)Nc1nc2c(s1)CCCC2`?
Cruzain Triton: -16.6%; Cruzain inh noDet: 20µM*

What do the screens show for `c1ccc2nc3ccccc3nc2c1`?
Cruzain Triton: -2.2%; Cruzain inh noDet: -20.2%

What do the screens show for `CC1=C(c2ccc(C(C)C)cc2)S(=O)(=O)NC1=NCCCN1CCN(c2ccccc2F)CC1`?
Cruzain Triton: -3.2%; Cruzain inh noDet: 10.0%

What do the screens show for `O=C(NCCc1ccccc1)c1ccc2c(c1)N(Cc1ccc(F)cc1)C(=O)CS2`?
Cruzain Triton: 1.1%; Cruzain inh noDet: -12.6%

What do the screens show for `Cc1oc(-c2ccccc2)nc1C(=O)Nc1nccs1`?
Cruzain Triton: -1.5%; Cruzain inh noDet: -9.5%

What do the screens show for `COC(=O)c1c(NC(=O)CN2C(=O)c3ccccc3C2=O)sc(Cc2ccc3c(c2)OCO3)c1C`?
Cruzain Triton: -1.5%; Cruzain inh noDet: 10µM*

What do the screens show for `Cc1ccc(NC(=O)CCCc2nnc3n(C)c(=O)c4sccc4n23)cc1F`?
Cruzain Triton: -0.1%; Cruzain inh noDet: -9.2%

What do the screens show for `Cc1nn(-c2ccccc2)c(N2CCCC2)c1/C=N/NC(=O)c1cc2ccccc2cc1O`?
Cruzain Triton: -6.8%; Cruzain inh noDet: 15.8µM*

How did COc1ccc(Cn2c(SCc3ccccc3C)nc3cc(OC)c(OC)cc3c2=N)cc1 do in these assays?
Cruzain Triton: 15.8µM*; Cruzain inh noDet: inconclusive

What do the screens show for `CSc1nsc(/C=C/Nc2ccc(Cl)cc2)c1C#N`?
Cruzain Triton: -21.2%; Cruzain inh noDet: inconclusive

Results for COc1ccc(C(=O)c2cnc3ccc(C)cc3c2S(=O)(=O)c2ccccc2)cc1 ?
Cruzain Triton: -4.0%; Cruzain inh noDet: inconclusive

Results for Cc1ccc(C(=O)Nn2c(O)c(C=C3N=c4ccccc4=N3)sc2=S)cc1 ?
Cruzain Triton: -2.6%; Cruzain inh noDet: -0.1%

How did CCCCc1ccc(NC(=O)COc2cccc3c(=O)n(C)ccc23)cc1 do in these assays?
Cruzain Triton: -2.0%; Cruzain inh noDet: 20µM*

Results for O=C(COC(=O)c1ccc2c(c1)C(=O)N(c1cccc3ncccc13)C2=O)c1ccc(Cl)cc1 ?
Cruzain Triton: -3.6%; Cruzain inh noDet: inconclusive

What do the screens show for `CC(=O)c1ccc(N2C(=O)N(Cc3cccc(C(F)(F)F)c3)c3ccccc3S2(=O)=O)cc1`?
Cruzain Triton: -2.3%; Cruzain inh noDet: -6.6%

How did Cc1ccc(C(=O)c2sc(Nc3ccccc3)c(S(=O)(=O)c3ccccc3)c2N)c(C)c1 do in these assays?
Cruzain Triton: -1.9%; Cruzain inh noDet: 7.94µM*

What do the screens show for `CSCC[C@@H](N)P(C)(=O)O`?
Cruzain Triton: 5.9%; Cruzain inh noDet: 3.6%

How did Cc1c(Cc2ccc3c(c2)OCO3)sc(NC(=O)c2ccccc2)c1C(N)=O do in these assays?
Cruzain Triton: -2.7%; Cruzain inh noDet: 25.1µM*

How did COc1ccc(NC(=O)CCCc2nnc3n(C(C)C)c(=O)c4sccc4n23)cc1Cl do in these assays?
Cruzain Triton: -1.4%; Cruzain inh noDet: 8.7%

What do the screens show for `COc1cc(NC(=O)C2CCN(S(=O)(=O)c3ccc4c(c3)CCCC(=O)N4)CC2)cc(OC)c1`?
Cruzain Triton: -2.8%; Cruzain inh noDet: 12.3%

What do the screens show for `N#Cc1cc([N+](=O)[O-])ccc1Oc1cccc(/C=N/NC(=O)c2cccc(Cl)c2)c1`?
Cruzain Triton: 2.2%; Cruzain inh noDet: 25.1µM*

What do the screens show for `CC(C)(C)c1ccc(C(=O)Nc2ccc(Cl)cc2C(=O)c2ccccc2)cc1`?
Cruzain Triton: -2.2%; Cruzain inh noDet: -14.2%

What do the screens show for `CCN(CC)S(=O)(=O)c1ccc(OC)c(NC(=O)c2cc([N+](=O)[O-])ccc2Cl)c1`?
Cruzain Triton: 2.0%; Cruzain inh noDet: -0.8%

How did Cc1ccc(C(=O)ON=C2CCN(c3ccc([N+](=O)[O-])cc3)CC2)cc1 do in these assays?
Cruzain Triton: -3.2%; Cruzain inh noDet: 31.6µM*

What do the screens show for `CCc1nnc(NC(=O)c2ccc(-c3ccc(Cl)cc3)o2)s1`?
Cruzain Triton: 2.8%; Cruzain inh noDet: 15.8µM*

Results for Nc1ccc(C2=Nc3cccc4cccc(c34)N2)cc1 ?
Cruzain Triton: -19.8%; Cruzain inh noDet: 3.16µM*
